# Source: PubChem BioAssay
# Shiga toxin inh: blocks Shiga toxin action in Vero cells. Vero cells, Shiga toxin protein synthesis inhibition reporter. inhibition, % at 38.7 µM. hit rate 9.2% among 290,000; in the data active = inhibition mostly above about 28%, no sharp cut-off; inactive = mostly below about 43%; also: 0% is about no effect
# LASV entry inh: blocks Lassa virus binding to or entry into cells; Potency, µM (titrated, usually from 37.9 µM), for inactives: top-dose activity change, negative = inhibition, actives largely listed as inhibitors; hit rate 1.2% among 300,000; Lassa virus pseudotype entry inhibition, cell reporter; calls by dose curve; tested in HEK293 cells; also: potency is read from the fitted curve at half-maximal effect; % is scaled to controls: 0 for no effect and ±100 for the full control effect; nearly all actives have a fitted effect of over 50% in size
# Pf growth 96h: P. falciparum growth inhibition at 96 hour, primary screen for plastid delayed-death inhibitors. P. falciparum luciferase reporter growth, 96 h. Potency, µM (doses to about 28.7 µM), for inactives: top-dose activity change, negative = inhibition, most hits filed as inhibitors. hit rate 6.9% among 320,000. AID 504834; also: potency is read from the fitted curve at half-maximal effect; % is scaled to controls: 0 for no effect and ±100 for the full control effect
#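 P. falciparum expressing integrated firefly luciferase grown in erythrocytes (2% hematocrit, 0.05% parasitemia final) with compounds for 96 hours at 37 C, 5% CO2. Growth inhibition read as loss of luminescence after adding luciferase detection reagent.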
# Marburg entry inh: inhibitors of Marburg virus binding or cell entry. Marburg virus pseudotyped entry inhibition, cell reporter. Potency, µM (top dose mostly 37.8 µM), without a hit: top-dose activity change, negative = inhibition, usual class: inhibitors. hit rate 1.8% among 300,000. AID 540276; calls by dose curve; tested in HEK293 cells; also: potency is read from the fitted curve at half-maximal effect; % is scaled to controls: 0 for no effect and ±100 for the full control effect
# Pf growth 48h: P. falciparum growth inhibition at 48 hours (one generation). P. falciparum luciferase growth in erythrocytes, 48 h. Potency, µM (highest dose often 28.7 µM), for inactives: at the top dose activity change, negative = inhibition, actives largely listed as inhibitors. hit rate 5.9% among 310,000; also: potency is read from the fitted curve at half-maximal effect; % is scaled to controls: 0 for no effect and ±100 for the full control effect
#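 In quantitative HTS format, infected erythrocytes bearing luciferase-reporter parasites were treated for a single generation at 37 C. Luminescence after adding detection reagent served as the growth measure.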
# CHX counter: counter-screen for Shiga toxin inhibitors: cycloheximide protein synthesis inhibition | max response, % | AID 2314 | cell reporter, cycloheximide protein synthesis inhibition counterscreen | hit rate 12% among 300,000; in the data active = max response mostly above about 13%, no sharp cut-off; inactive = mostly below about 14%; also: read at 38.3 µM for the half of the compounds with a filed dose; 0% is about no effect
# * = called active by the depositor; ? = inconclusive; · = not tested or not shown; [ ] = remark or other dose. Most compounds without a hit are left out; they make up all but 19% or so of the library. Unless noted, calls follow the shape of the dose curve; as a rule, active = well fitted inhibition curve with a large enough effect; inconclusive = small, poorly fitted or top-dose-only effect, or another doubt; inactive = no such curve, though single readings can be large or run the other way.
SMILES,Shiga toxin inh,LASV entry inh,Pf growth 96h,Marburg entry inh,Pf growth 48h,CHX counter
C=CCn1c(=O)c2ccccc2n2c(SC(C)C(N)=O)nnc12 (stereo not drawn),-3.9,-8.0%[46.1 µM],16.0%,6.6%[46.1 µM],30.4%,-2.3
O=C(N/N=C/c1ccc[nH]1)c1ccc([N+](=O)[O-])cc1,16.6,17.9%,?,?,31.7%,19.8*
CC(C)c1ccc(NC(=O)NCc2ccccn2)cc1,67.8*,·,16.2%,·,-2.6%,32.8*
COc1cc(OC)c(NC(=O)C2CCN(S(=O)(=O)c3ccc4c(c3)CC(C)N4C(C)=O)CC2)cc1Cl (stereo not drawn),-4.1,·,0.0%,·,0.0%,17.1*
NC(=O)c1cc(NC(=O)c2cc(Br)c(Br)s2)cc(C(N)=O)c1,-4.1,-5.2%,8.28µM*,-21.5%[46.1 µM],-15.2%,-1.9
CC(C)(C)c1ccc(-c2noc(-c3ccc4c(c3)CCO4)n2)cc1,34.6*,13.9%,183.2%,9.7%[46.1 µM],119.4%,21.4*
CC(Nc1nc(N2CCN(S(C)(=O)=O)CC2)nc2ccccc12)c1ccccc1 (stereo not drawn),-7.0,0.5%,?,?,7.38µM*,-2.0
COc1ccc(CCN2CC(C(=O)NCc3cccc4[nH]ccc34)CCC2=O)cc1 (stereo not drawn),4.9,-4.4%,9.28µM*,0.6%,-16.4%,1.0
Cc1ccc(OCc2nnc(-c3ccc(Cl)cc3)o2)cc1,·,?,·,10.1%,·,·
CCOC(=O)c1cnc(Nc2ccc(OCC)cc2)nc1C,-10.7,?,·,?,36.5%,9.8
O=C(Nc1cccc(Cl)c1)OCCOCCOC(=O)Nc1cccc(Cl)c1,·,-12.2%[46.1 µM],·,?,·,·
COc1ccc2c(c1OC)C(=O)O[C@H]2C1c2c(cc3c(c2OC)OCO3)CCN1C (stereo partly drawn),·,·,·,-31.3%,·,·
COc1ccc(S(=O)(=O)CCc2nnc(NC(C)=O)s2)cc1,5.0,5.8%,16.6%,10.4%[46.1 µM],-19.1%,-1.8
C[C@H](CCC(=O)OCc1cn(CC(=O)c2ccc(O)cc2)nn1)[C@H]1CC[C@H]2[C@@H]3CC[C@@H]4C[C@H](O)CC[C@]4(C)[C@@H]3C[C@H](O)[C@]12C,·,5.8%[46.1 µM],·,·,·,·
O=C(COc1ccc(Br)cc1CO)Nc1ccc(S(=O)(=O)N2CCCCC2)cc1,·,·,6.57µM*,·,9.28µM*,·
Cc1ccc(Cn2cc(SCC(=O)Nc3nccs3)c3ccccc32)cc1,32.6,·,?,·,?,24.1*
CCOc1ccc(CN2CCNC(=O)C2CC(=O)NCCc2nc(C)c3c(n2)CCC3)cc1 (stereo not drawn),-3.3,·,83.2%,·,16.3%,-3.1
NC(=S)Nc1nc2ccccc2s1,64.1*,22.9%,?,?,?,38.5*
O=C1CC(c2cc3c(cc2Br)OCO3)C2=C(CCCC2=O)N1 (stereo not drawn),1.7,10.6%,?,-6.1%,-1.6%,5.2
COc1ccc(C(=O)NC(C)Cc2cnccn2)cc1OC1CCN(C(C)C)CC1 (stereo not drawn),2.0,4.6%,?,3.6%,?,-2.9
O=C(NCc1ccco1)c1nnc(Cc2ccc(F)cc2)o1,3.4,·,-1.2%,·,7.4%,0.8
CCOC(=O)C1CCCN(C(=O)c2ccc3c(c2)N(C)C(=O)/C(=C/c2ccccc2Cl)S3)C1 (stereo not drawn),-1.9,?,0.415µM*,-24.8%[46.1 µM],?,-1.8
COc1ccc(CCN2CC(C(=O)N(C)CCOc3ccccc3)CCC2=O)cc1 (stereo not drawn),22.4,·,4.5%,·,-12.4%,25.9*
CCn1ncc(-c2cc(C(=O)O)no2)c1C,-24.8,19.5%,-0.4%,12.8%[46.1 µM],4.2%,-4.2
O=C(CN1CCOCC1)Nc1ccc(F)cc1,-3.1,·,14.4%,·,10.6%[0.00184 µM],8.4
SMILES,Shiga toxin inh,LASV entry inh,Pf growth 96h,Marburg entry inh,Pf growth 48h,CHX counter
CCn1c2ccccc2c2cc(NC(=O)COC(=O)c3cc(OC)c(OC)cc3OC)ccc21,-11.4,-28.5%,?,?,-14.0%,-1.9
CC(C)(C)c1ccccc1OCCOCCN1CCCCCC1,-3.6,-19.8%,9.7%,?,?,-4.1
COc1cc(/C=N/NC(=O)NC23CC4CC(CC(C4)C2)C3)ccc1OCC(N)=O,-4.8,·,5.86µM*,1.7%,9.28µM*,-1.1
CN(CC(=O)Nc1cccc(F)c1)C(=O)c1ccc2c(c1)S(=O)(=O)N=C1CCCCCN12,·,2.9%,?,?,?,·
O=C(COc1coc(CN2CCCc3ccccc32)cc1=O)Nc1cccc([N+](=O)[O-])c1,·,7.1%,6.57µM*,-15.2%,?,·
CCOC(=O)C1=C(C)Nc2nc(SCC)nn2C1c1ccc(OC)cc1 (stereo not drawn),-13.6,9.2%,13.1µM*,7.6%,-27.4%,-5.0
O=C(O)c1cccc(Nc2ncnc3ccc(Br)cc23)c1,42.9*,14.0%,27.8%,0.7%[46.1 µM],6.7%,24.9*
